# Compounds with a hit are over-represented: about 7.9% of the library has one in this group of screens.
# HCMV inh: human cytomegalovirus inhibition; activity change, negative = inhibition, % at 57.5 µM; HFF cells, HCMV-luciferase reporter, 72 h; stronger effect = lower value; hit rate 4.5% among 410,000; AID 1259415; in the data active means activity change below about -60%; inconclusive means no clear call, values can overlap the other calls; inactive means above about -39%
#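 HFF cells seeded 16 h at 37C, treated with compounds, infected with luciferase-reporter HCMV at MOI 1 PFU/cell; luciferase read at 72 h post infection, normalized to buffer-only and Salinomycin controls.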
# LASV entry inh: Lassa virus entry inhibition | Lassa virus pseudotype entry inhibition, cell reporter | hit rate 1.2% among 300,000 | Potency, µM (highest dose often 37.9 µM), without a hit: at the top dose activity change, negative = inhibition, hits mostly inhibitors; calls by dose curve; tested in HEK293 cells; further: potency means the concentration at half of the fitted maximal effect; nearly all actives have a fitted effect of over 50% in size
# MARV entry inh: inhibitors of Marburg virus binding or cell entry | Marburg virus pseudotyped entry inhibition, cell reporter | Potency, µM (top dose mostly 37.8 µM), without a hit: top-dose activity change, negative = inhibition, actives largely listed as inhibitors | hit rate 1.8% among 300,000 | AID 540276; calls by dose curve; tested in HEK293 cells; further: potency means the concentration at half of the fitted maximal effect
# FMDV inh: blocks foot and mouth disease virus; FMDV antiviral cell-based qHTS; hit rate 1.2% among 410,000; Potency, µM (highest dose often 57.9 µM), without a hit: at the highest dose activity change, negative = inhibition, hits mostly inhibitors; calls by dose curve; tested in HEK293T cells; further: read-out not given here; potency means the concentration at half of the fitted maximal effect; nearly all actives have a fitted effect of over 45% in size
# HCV inh: blocks hepatitis C virus | hit rate 3.4% among 340,000 | Huh7.5.1 HCVcc-Cre infection, luciferase reporter, 44 h | Potency, µM (doses to about 41.8 µM), for inactives: at the top dose activity change, negative = inhibition, most hits filed as inhibitors | AID 651820; active means well fitted inhibition curve with a large enough effect; inconclusive means small, poorly fitted or top-dose-only effect, or another doubt; inactive means no such curve, though single readings can be large or run the other way; further: potency means the concentration at half of the fitted maximal effect
#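 Cells (1,000/well) were plated 4 h before compound, then infected with HCVcc-Cre virus (~0.5 moi). After 44 h further culture, infection was read as luciferase luminescence following a 15 min substrate incubation at room temperature.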
# * marks the source's active call; other numbers are inactive results; ? = inconclusive; . = not tested or not shown; [ ] = remark or other dose. On the % scale 0 is the no-effect control and ±100 the full control effect.
SMILES,HCMV inh,LASV entry inh,MARV entry inh,FMDV inh,HCV inh
O=C(O)Cc1c[nH]c2ccccc12,.,.,.,-14%,27%
CC(C)n1c(SCC(=O)Nc2ccc3c(c2)OCO3)nc2c1c(=O)n(C)c(=O)n2C,-36,-23%,-17%,-22%,?
COc1cccc(/C=N/n2c(N)c(S(=O)(=O)c3cccs3)c3nc4ccccc4nc32)c1OC,-81*,-30%,-24%,17%,?
COCCCNCCCOc1ccc(Cl)cc1Br,-5,-18%,16µM*,-8%,13µM*
CCOc1ccc(NC(=O)C[n+]2ccc(N(C)C)cc2)cc1,-97*,1%,-5%,-28%,13%
CSC1=C(C#N)[C@H](C)CC(=O)N1,.,.,-17%,.,.
COc1ccc(S(=O)(=O)N2CCCCC2c2cc(C(=O)NCc3ccccc3)no2)cc1 (stereo not drawn),-62*,.,.,1%,.
COc1ccc(-c2c(C)sc(NC(=O)c3ccnn3C)c2C#N)cc1,-89*,-22%,?,?,?
O=C(CN1C(=O)C2(SCC(=O)N2c2cccc(Cl)c2)c2ccccc21)NCCc1ccccc1 (stereo not drawn),-8,?,.,-9%,.
CC(C)(C)c1nc2ccccc2c2nnc(SCC(=O)Nc3nccs3)n12,-19,?,?,.,?
COc1cccc(OCCn2cc(C(=O)c3ccco3)c3ccccc32)c1,2,?,?,-2%,20µM*
CCOC(=O)N1CCN(c2ccnc3cc(Cl)ccc23)CC1,-63*,4%,?,-19%,-5%
Cc1c(C)n(Cc2ccccc2)c2ncnc(NN)c12,-73*,.,.,?,11µM*
Cc1c(C(=O)NCC(C)(C)N2CCOCC2)cnn1-c1ncc2c(n1)-c1ccccc1CCC2,.,.,.,-11%,.
COc1cc(CNC(C)(C)C)cc(Br)c1OCc1cccs1,?,?,?,0%,20µM*
N#Cc1c(NCCN)nc(NCc2ccccc2)c2c1CCN(Cc1ccccc1)C2,.,7%,?,-17%,?
CN(C)c1cc[n+](CC(=O)Nc2ccc(Oc3ccccc3)cc2)cc1,-98*,?,9.2µM*,-17%,?
CN(C)c1ncc2nc(-c3cccs3)c(=O)n(C)c2n1,.,.,.,27%,.
Cc1[nH]c2ccccc2c1CCN(Cc1cccnc1)C(=S)Nc1cccc(F)c1,-6,?,?,4%,16µM*
Nc1ccc(C2(c3ccc(N)cc3)c3ccccc3-c3ccccc32)cc1,-91*,7%,?,?,8.9µM*
CN1/C(=C\C(=O)c2cncc(Br)c2)C(C)(C)c2ccccc21,-73*,?,?,?,?
O=C(O)c1cc(/C=C/c2ccc(N3CCOCC3)cc2)nc2ccccc12,-13,?,?,10µM*,2%
CC(=O)c1c(C)n(-c2cccc(Cl)c2)c2ccc(O)cc12,-68*,-9%[46.1 µM],?,-14%,-23%
COc1ccc2[nH]c3c(N4CC(C)OC(C)C4)ncnc3c2c1 (stereo not drawn),?,10%,-29%,-19%,-22%
CC(=O)Nc1cccc(-c2ccnc3c2CC(C)(C(=O)NCc2ccc(F)c(F)c2)O3)c1 (stereo not drawn),-7,.,.,-24%,.
SMILES,HCMV inh,LASV entry inh,MARV entry inh,FMDV inh,HCV inh
CCCC(=O)N1CC(=O)Nc2ccc(Br)cc2C1c1ccc(F)cc1 (stereo not drawn),-29,-5%[46.1 µM],11µM*,-16%,2%
Cc1cccc(NC(=O)C[n+]2ccc(N(C)C)cc2)c1,?,.,.,-15%,-3%
Oc1cc2c(cc1O)[C@H]1c3ccc(O)c(O)c3OC[C@@]1(O)C2,-34,0%,?,-25%,?
COc1ccc(CN2CCOc3ccc(CN4CCN(CCO)CC4)cc3C2)c2ccccc12,.,.,.,-7%,.
Cc1ccc(C)n1C1C(=O)N(C)c2c(F)cccc21 (stereo not drawn),1,.,.,.,.
Cc1cc([N+](=O)[O-])nn1Cc1ccc(C(=O)N/N=C/c2ccc(O)cc2O)cc1,?,3.5µM*,7.3µM*,-17%,?
CN(C)N1C(N)=C(C#N)C(c2ccsc2)C2=C1CC(C)(C)CC2=O (stereo not drawn),-29,-17%,-26%,-24%,41%
C=CCNc1nc(NCc2ccccc2)c(C#N)c2c1CN(C)CC2,-30,2%,?,?,18µM*
O=C(CN1C(=O)NC2(CCCCC2)C1=O)NCc1ccc2c(c1)OCO2,-19,.,.,-22%,-28%
Cc1ccc(CN2C3CCCC2CC(NC(=O)c2ccc(C)cc2)C3)cc1 (stereo not drawn),?,?,13µM*,-20%,32µM*
Cc1ccc(C2CC(=O)N(Cc3ccccc3F)c3c2c(C)nn3-c2nc(C)cc(C)n2)cc1 (stereo not drawn),-14,-17%[46.1 µM],-5%[46.1 µM],-9%,.
COc1cc(OC)c(OC)cc1CN1CCCC(c2nc(C)ncc2-c2ccc(F)cc2)C1 (stereo not drawn),.,.,.,-10%,.
CCOC(=O)c1c(SCCN2CCCCC2)n(-c2ccccc2)c(=S)n(-c2ccccc2)c1=O,9,4%,-82%,20µM*,?
Cc1cc2ccccc2cc1C(=O)c1ccccc1,-14,-14%[46.1 µM],?,31%,-12%
CCOC(=O)N1CCC(NS(=O)(=O)c2ccc(NC(C)=O)c(Cl)c2)CC1,-39,?,?,1%,6.3µM*
CC(C)n1c(SCC(=O)c2ccc3c(c2)OCCO3)nc2c1c(=O)n(C)c(=O)n2C,-19,?,-8%,.,13µM*
COc1ccccc1OCCCn1cc(C(=O)c2ccco2)c2ccccc21,166,?,-8%,-12%,11µM*
C[C@H]1[C@@H](NS(=O)(=O)c2ccc(C(F)(F)F)cc2)CC[C@@]23CCCN2C(=O)CCC[C@@H]13,-25,.,.,.,.
Fc1ccc(N2Cc3ccccc3-n3nncc3C2)cc1,-104*,.,.,-12%,.
Cc1cc(O)c2c(c1)OC(C)(C)C1=C2CC(C)CC1 (stereo not drawn),?,.,.,-13%,13µM*
CC1(C(=O)Nc2ccc3[nH]ncc3c2)CCN1C(=O)Cc1ccc(-c2ccccc2)cc1 (stereo not drawn),?,.,.,40µM*,.
Cc1cc(C)cc(NC(=O)Cn2cc3c(n2)CCCCC3)c1,.,.,-1%,.,.
Oc1ccc(C=NNC(=S)Nc2cccnc2)nc1,-69*,10µM*,?,27%,?
O=C(NCCc1c[nH]c2ccccc12)C(=O)NCC1OCCCN1S(=O)(=O)c1cc(F)ccc1F (stereo not drawn),?,?,?,?,-20%
Cc1ccc2c(=O)c(C(=O)c3ccc(Cl)cc3)cn(CC(=O)Nc3ccc4c(c3)OCCO4)c2n1,-22,25%[46.1 µM],.,-21%,.
CC1(C(=O)NS(=O)(=O)C2CC2)CCCN(C(=O)c2cccs2)C1 (stereo not drawn),-61*,.,.,4%,.
CN1/C(=C\C(=O)COC(=O)c2ccco2)C(C)(C)c2ccccc21,11,.,.,?,-7%

# Assay outcomes: PubChem BioAssay, National Center for Advancing Translational Sciences (NCATS)
